What all share (test): DAPPL (digital affinity profiling via proximity ligation, sequencing); 10 mM Tris-HCl pH 7.5, 50 mM NaCl, 1 mM DTT, 4% glycerol, room temperature, 30 min; GST-TFs on glutathione beads, 16-mer random dsDNA library, 0.1% formaldehyde crosslink after washing; high values mean tight binding
For one experiment, the target named is T1, FEV (Homo sapiens, UniProt Q99581 1-238).
T1 sequence: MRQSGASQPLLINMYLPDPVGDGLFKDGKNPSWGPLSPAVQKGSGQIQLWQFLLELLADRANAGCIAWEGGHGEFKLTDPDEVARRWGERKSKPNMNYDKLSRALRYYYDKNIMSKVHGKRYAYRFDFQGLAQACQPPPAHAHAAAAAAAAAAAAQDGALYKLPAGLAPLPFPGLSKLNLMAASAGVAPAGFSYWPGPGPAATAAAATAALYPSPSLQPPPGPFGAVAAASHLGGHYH
Particulars: protein: recombinant; tags: N-terminal GST; dsDNA, one strand shown. The method in brief:
(§1)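 Human transcription factors were made in yeast as GST fusions, captured on glutathione beads and barcoded with DNA. With a tag-only sample included, the pool was incubated with 200 nmole of a random double-stranded 16-mer DNA library in Tris/NaCl/DTT/glycerol buffer at room temperature for 30 min, then crosslinked with 0.1% formaldehyde after washing, ligated by proximity, amplified and sequenced. For binding signal, each hexamer's read frequency for a factor is divided by its frequency for the tag-only sample.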

For a further experiment, the target named is ETV5 (Homo sapiens, UniProt P41161 1-510). Particulars: protein: recombinant; tags: N-terminal GST; dsDNA, one strand shown. The procedure, abridged: as §1
ETV5, sequence (P41161 whole entry): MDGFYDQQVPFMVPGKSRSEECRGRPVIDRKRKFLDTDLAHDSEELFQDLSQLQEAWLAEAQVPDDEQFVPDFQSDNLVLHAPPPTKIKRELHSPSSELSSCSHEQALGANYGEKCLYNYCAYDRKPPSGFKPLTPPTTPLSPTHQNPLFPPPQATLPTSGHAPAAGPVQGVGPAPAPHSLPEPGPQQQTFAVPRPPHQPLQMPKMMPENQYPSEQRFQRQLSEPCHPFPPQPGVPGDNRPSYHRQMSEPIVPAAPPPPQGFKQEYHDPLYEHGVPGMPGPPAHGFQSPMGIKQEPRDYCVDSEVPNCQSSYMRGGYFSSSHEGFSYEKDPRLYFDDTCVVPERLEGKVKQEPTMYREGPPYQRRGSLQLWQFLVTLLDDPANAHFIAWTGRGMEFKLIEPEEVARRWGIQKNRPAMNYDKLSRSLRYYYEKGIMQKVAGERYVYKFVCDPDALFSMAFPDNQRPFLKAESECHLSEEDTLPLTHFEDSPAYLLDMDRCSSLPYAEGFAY
The target in another experiment is HSF1 (Homo sapiens, UniProt Q00613 1-529). The settings on record: protein: recombinant; tags: N-terminal GST; chain copies: 3; dsDNA, one strand shown. The procedure, abridged:
as §1

In the next experiment the target is T2, SPIC (Homo sapiens, UniProt Q8N5J4 1-248).
T2 sequence: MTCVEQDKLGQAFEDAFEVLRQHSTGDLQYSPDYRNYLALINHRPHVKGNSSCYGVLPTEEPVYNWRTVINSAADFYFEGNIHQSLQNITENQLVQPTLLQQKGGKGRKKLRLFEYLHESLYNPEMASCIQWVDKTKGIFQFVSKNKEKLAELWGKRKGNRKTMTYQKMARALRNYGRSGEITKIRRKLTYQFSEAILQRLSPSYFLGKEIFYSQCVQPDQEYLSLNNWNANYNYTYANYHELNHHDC
The settings on record: protein: recombinant; tags: N-terminal GST; dsDNA, one strand shown. The method in brief: as §1

Another experiment addresses ELF4 (Homo sapiens, UniProt Q99607 1-663). Particulars: protein: recombinant; tags: N-terminal GST; dsDNA, one strand shown. The procedure, abridged: as §1
Another experiment concerns the target T3, ELK4 (Homo sapiens, UniProt P28324-2 1-405).
T3 sequence: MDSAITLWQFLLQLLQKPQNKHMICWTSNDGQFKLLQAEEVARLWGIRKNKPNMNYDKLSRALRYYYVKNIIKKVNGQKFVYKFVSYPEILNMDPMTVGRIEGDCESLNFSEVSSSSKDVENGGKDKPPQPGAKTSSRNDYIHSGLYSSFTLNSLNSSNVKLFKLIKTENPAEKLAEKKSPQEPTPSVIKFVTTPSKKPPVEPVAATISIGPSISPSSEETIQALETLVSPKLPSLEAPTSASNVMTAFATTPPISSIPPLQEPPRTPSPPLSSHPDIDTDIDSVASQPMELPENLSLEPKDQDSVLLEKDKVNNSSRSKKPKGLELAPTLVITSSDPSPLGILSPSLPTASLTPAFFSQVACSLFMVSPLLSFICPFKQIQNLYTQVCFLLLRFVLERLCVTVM
Particulars: protein: recombinant; tags: N-terminal GST; dsDNA, one strand shown. The method in brief: as §1

The target of a further experiment is T4, ETV2 (Homo sapiens, UniProt O00321 1-342).
T4 sequence: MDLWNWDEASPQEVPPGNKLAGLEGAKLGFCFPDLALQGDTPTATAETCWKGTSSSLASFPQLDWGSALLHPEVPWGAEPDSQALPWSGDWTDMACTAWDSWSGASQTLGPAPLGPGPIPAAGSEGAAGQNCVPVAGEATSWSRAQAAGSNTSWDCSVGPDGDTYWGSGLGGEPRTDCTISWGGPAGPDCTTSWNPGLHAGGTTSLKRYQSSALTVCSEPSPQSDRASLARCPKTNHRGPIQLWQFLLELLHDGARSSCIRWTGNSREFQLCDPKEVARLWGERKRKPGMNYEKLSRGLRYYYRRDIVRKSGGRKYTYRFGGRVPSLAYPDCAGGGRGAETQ
Particulars: protein: recombinant; tags: N-terminal GST; dsDNA, one strand shown. The method in brief:
as §1

The target in another experiment is T5, ELF3 (Homo sapiens, UniProt P78545 1-371).
T5 sequence: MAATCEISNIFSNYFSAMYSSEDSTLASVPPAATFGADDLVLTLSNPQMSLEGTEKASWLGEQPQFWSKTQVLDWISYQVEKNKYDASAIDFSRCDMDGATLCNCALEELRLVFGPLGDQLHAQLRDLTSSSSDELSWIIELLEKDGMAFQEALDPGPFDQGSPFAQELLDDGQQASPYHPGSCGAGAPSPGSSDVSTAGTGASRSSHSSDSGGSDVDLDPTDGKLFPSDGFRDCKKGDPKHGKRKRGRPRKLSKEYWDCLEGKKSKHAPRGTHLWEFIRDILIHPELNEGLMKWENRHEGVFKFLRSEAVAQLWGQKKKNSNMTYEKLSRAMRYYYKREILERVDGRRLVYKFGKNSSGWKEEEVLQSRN
Particulars: protein: recombinant; tags: N-terminal GST; dsDNA, one strand shown. The method in brief: as §1

Another experiment has as its target CRX (Homo sapiens, UniProt O43186 1-299). Particulars: protein: recombinant; tags: N-terminal GST; dsDNA, one strand shown. The method in brief:
as §1

The next experiment has as its target ETV1 (Homo sapiens, UniProt P50549 1-477). The settings on record: protein: recombinant; tags: N-terminal GST; dsDNA, one strand shown. The procedure, abridged:
as §1

ETV1, sequence (P50549 whole entry): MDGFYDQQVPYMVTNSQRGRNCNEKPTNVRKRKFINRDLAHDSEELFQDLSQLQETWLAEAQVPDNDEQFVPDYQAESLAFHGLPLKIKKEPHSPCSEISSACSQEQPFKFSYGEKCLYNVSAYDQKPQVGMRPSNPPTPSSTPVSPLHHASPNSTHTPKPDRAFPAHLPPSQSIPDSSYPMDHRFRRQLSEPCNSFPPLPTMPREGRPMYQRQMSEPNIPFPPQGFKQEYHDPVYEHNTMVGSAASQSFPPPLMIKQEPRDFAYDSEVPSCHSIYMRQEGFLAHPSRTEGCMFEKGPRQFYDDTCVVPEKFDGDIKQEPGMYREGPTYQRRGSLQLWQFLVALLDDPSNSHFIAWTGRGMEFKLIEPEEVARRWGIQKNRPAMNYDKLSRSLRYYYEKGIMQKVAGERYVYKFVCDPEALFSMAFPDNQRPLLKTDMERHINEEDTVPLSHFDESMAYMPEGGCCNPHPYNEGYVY
ELF4, sequence (Q99607 whole entry): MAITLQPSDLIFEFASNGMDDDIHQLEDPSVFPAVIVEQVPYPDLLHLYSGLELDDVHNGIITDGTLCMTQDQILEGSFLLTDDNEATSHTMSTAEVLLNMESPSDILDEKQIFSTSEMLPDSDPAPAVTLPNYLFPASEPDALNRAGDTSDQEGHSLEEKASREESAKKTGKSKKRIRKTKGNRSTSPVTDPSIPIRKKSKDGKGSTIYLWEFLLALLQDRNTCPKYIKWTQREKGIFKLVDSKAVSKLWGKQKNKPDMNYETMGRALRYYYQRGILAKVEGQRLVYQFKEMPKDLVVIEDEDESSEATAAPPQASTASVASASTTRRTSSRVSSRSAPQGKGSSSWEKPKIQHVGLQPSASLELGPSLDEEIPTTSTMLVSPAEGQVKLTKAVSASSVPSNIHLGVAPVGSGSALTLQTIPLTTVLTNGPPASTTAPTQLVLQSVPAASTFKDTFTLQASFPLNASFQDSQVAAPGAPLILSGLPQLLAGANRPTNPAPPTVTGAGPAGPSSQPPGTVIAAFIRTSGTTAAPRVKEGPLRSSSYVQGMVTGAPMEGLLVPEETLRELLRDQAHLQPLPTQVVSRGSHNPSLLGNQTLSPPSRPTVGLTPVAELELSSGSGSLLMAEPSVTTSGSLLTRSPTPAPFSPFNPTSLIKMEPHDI
HSF1, sequence (Q00613 whole entry): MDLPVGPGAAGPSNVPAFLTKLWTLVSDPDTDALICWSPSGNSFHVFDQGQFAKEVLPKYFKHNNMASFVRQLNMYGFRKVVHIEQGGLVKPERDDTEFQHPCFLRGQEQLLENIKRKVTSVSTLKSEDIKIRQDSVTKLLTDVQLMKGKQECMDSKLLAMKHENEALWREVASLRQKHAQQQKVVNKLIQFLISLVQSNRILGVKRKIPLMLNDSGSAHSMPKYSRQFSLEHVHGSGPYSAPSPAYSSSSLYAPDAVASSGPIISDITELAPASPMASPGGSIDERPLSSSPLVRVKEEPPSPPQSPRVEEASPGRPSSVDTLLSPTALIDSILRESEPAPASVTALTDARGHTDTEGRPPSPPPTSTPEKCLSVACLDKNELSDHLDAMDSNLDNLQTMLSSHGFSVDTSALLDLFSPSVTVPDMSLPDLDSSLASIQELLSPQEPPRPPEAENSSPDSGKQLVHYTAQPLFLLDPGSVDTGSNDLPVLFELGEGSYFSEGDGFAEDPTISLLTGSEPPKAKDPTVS
CRX, sequence (O43186 whole entry): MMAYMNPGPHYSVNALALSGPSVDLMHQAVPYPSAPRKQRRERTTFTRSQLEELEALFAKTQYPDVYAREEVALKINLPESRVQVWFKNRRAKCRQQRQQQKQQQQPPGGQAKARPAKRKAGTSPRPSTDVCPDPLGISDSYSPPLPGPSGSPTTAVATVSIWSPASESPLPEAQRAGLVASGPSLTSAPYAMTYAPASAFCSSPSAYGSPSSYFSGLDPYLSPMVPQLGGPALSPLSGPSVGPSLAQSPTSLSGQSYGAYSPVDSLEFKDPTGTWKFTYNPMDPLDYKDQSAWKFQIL

As for TAATGG, the binding signal is 1.25 fold enrichment (6-mer frequency, TF over GST control) with FEV; 1.35 fold enrichment (6-mer frequency, TF over GST control) with ETV5; 1.46 fold enrichment (6-mer frequency, TF over GST control) with HSF1; 1.34 fold enrichment (6-mer frequency, TF over GST control) in the experiment with SPIC; 1.3 fold enrichment (6-mer frequency, TF over GST control) with ELF4; 1.3 fold enrichment (6-mer frequency, TF over GST control) in the experiment with ELK4. Moreover, the binding signal with ETV2 is 1.09 fold enrichment (6-mer frequency, TF over GST control); with ELF3, 1.31 fold enrichment (6-mer frequency, TF over GST control); in the experiment with CRX, 1.64 fold enrichment (6-mer frequency, TF over GST control); in the experiment with ETV1, 1.45 fold enrichment (6-mer frequency, TF over GST control).

In the case of CGACCT, the binding signal is 1.59 fold enrichment (6-mer frequency, TF over GST control) in the experiment with FEV; 1.61 fold enrichment (6-mer frequency, TF over GST control) with ETV5; 1.35 fold enrichment (6-mer frequency, TF over GST control) with HSF1; 1.41 fold enrichment (6-mer frequency, TF over GST control) in the experiment with SPIC; 1.61 fold enrichment (6-mer frequency, TF over GST control) in the experiment with ELF4; 1.56 fold enrichment (6-mer frequency, TF over GST control) in the experiment with ELK4. In addition, the binding signal was 1.73 fold enrichment (6-mer frequency, TF over GST control) with ETV2; 1.45 fold enrichment (6-mer frequency, TF over GST control) with ELF3; 1.21 fold enrichment (6-mer frequency, TF over GST control) in the experiment with CRX; 1.55 fold enrichment (6-mer frequency, TF over GST control) with ETV1.

Consider ACCCGA, for which the binding signal in the experiment with FEV was 1.1 fold enrichment (6-mer frequency, TF over GST control); in the experiment with ETV5, 1.08 fold enrichment (6-mer frequency, TF over GST control); with HSF1, 1.21 fold enrichment (6-mer frequency, TF over GST control); in the experiment with SPIC, 1.08 fold enrichment (6-mer frequency, TF over GST control); with ELF4 it was 1.03 fold enrichment (6-mer frequency, TF over GST control); with ELK4, 1.04 fold enrichment (6-mer frequency, TF over GST control). The binding signal in the experiment with ETV2 is 1.17 fold enrichment (6-mer frequency, TF over GST control); in the experiment with ELF3, 1.11 fold enrichment (6-mer frequency, TF over GST control); in the experiment with CRX, 1.1 fold enrichment (6-mer frequency, TF over GST control); with ETV1, 1.1 fold enrichment (6-mer frequency, TF over GST control).

As to CGAAAC, the binding signal was 1.2 fold enrichment (6-mer frequency, TF over GST control) with FEV; 1.25 fold enrichment (6-mer frequency, TF over GST control) in the experiment with ETV5; 1.58 fold enrichment (6-mer frequency, TF over GST control) with HSF1; 1.27 fold enrichment (6-mer frequency, TF over GST control) with SPIC; 1.2 fold enrichment (6-mer frequency, TF over GST control) in the experiment with ELF4; 1.15 fold enrichment (6-mer frequency, TF over GST control) in the experiment with ELK4. Moreover, the binding signal is 1.22 fold enrichment (6-mer frequency, TF over GST control) with ETV2; 1.15 fold enrichment (6-mer frequency, TF over GST control) with ELF3; 1.02 fold enrichment (6-mer frequency, TF over GST control) with CRX; 1.21 fold enrichment (6-mer frequency, TF over GST control) in the experiment with ETV1.

On to CTAAAG, for which the binding signal was 1.29 fold enrichment (6-mer frequency, TF over GST control) with FEV; 1.29 fold enrichment (6-mer frequency, TF over GST control) with ETV5; 1.48 fold enrichment (6-mer frequency, TF over GST control) with HSF1; 1.36 fold enrichment (6-mer frequency, TF over GST control) with SPIC; 1.34 fold enrichment (6-mer frequency, TF over GST control) in the experiment with ELF4; 1.44 fold enrichment (6-mer frequency, TF over GST control) with ELK4. In addition, the binding signal is 1.29 fold enrichment (6-mer frequency, TF over GST control) in the experiment with ETV2; 1.44 fold enrichment (6-mer frequency, TF over GST control) in the experiment with ELF3; 1.85 fold enrichment (6-mer frequency, TF over GST control) with CRX; 1.45 fold enrichment (6-mer frequency, TF over GST control) with ETV1.

Take TCTGGG: the binding signal with FEV was 1.13 fold enrichment (6-mer frequency, TF over GST control); with ETV5 it was 1.13 fold enrichment (6-mer frequency, TF over GST control); with HSF1 it was 1.4 fold enrichment (6-mer frequency, TF over GST control); with SPIC it was 1.11 fold enrichment (6-mer frequency, TF over GST control); in the experiment with ELF4, 1.08 fold enrichment (6-mer frequency, TF over GST control); with ELK4, 1.22 fold enrichment (6-mer frequency, TF over GST control). In addition, the binding signal with ETV2 is 1.19 fold enrichment (6-mer frequency, TF over GST control); in the experiment with ELF3, 1.12 fold enrichment (6-mer frequency, TF over GST control); in the experiment with CRX it was 1.1 fold enrichment (6-mer frequency, TF over GST control); with ETV1, 1.04 fold enrichment (6-mer frequency, TF over GST control).

As for TTGAGG, the binding signal with FEV is 1.06 fold enrichment (6-mer frequency, TF over GST control); with ETV5, 1.09 fold enrichment (6-mer frequency, TF over GST control); with HSF1 it was 1.01 fold enrichment (6-mer frequency, TF over GST control); with SPIC, 1.26 fold enrichment (6-mer frequency, TF over GST control); with ELF4 it was 1.13 fold enrichment (6-mer frequency, TF over GST control); in the experiment with ELK4, 1.23 fold enrichment (6-mer frequency, TF over GST control). Also, the binding signal with ETV2 was 1.1 fold enrichment (6-mer frequency, TF over GST control); with ELF3, 1.05 fold enrichment (6-mer frequency, TF over GST control); in the experiment with CRX it was 1.02 fold enrichment (6-mer frequency, TF over GST control); with ETV1, 1.06 fold enrichment (6-mer frequency, TF over GST control).

Take CCTTCG: the binding signal in the experiment with FEV is 1.38 fold enrichment (6-mer frequency, TF over GST control); in the experiment with ETV5 it was 1.3 fold enrichment (6-mer frequency, TF over GST control); in the experiment with HSF1, 1.88 fold enrichment (6-mer frequency, TF over GST control); with SPIC it was 1.31 fold enrichment (6-mer frequency, TF over GST control); in the experiment with ELF4 it was 1.39 fold enrichment (6-mer frequency, TF over GST control); with ELK4 it was 1.34 fold enrichment (6-mer frequency, TF over GST control). Besides, the binding signal is 1.39 fold enrichment (6-mer frequency, TF over GST control) with ETV2; 1.28 fold enrichment (6-mer frequency, TF over GST control) with ELF3; 1.28 fold enrichment (6-mer frequency, TF over GST control) in the experiment with CRX; 1.5 fold enrichment (6-mer frequency, TF over GST control) in the experiment with ETV1.

(Values after PMC7862700, “An all-to-all approach to the identification of sequence-specific readers for epigenetic DNA modifications on cytosine”.)
